Data as given in the supplement of paper PMC8728848.
Shown is part of a subset that was picked to be rich in the strongest signals.

Tests used:
Experiment in all cases: glycan array binding signal (z-score within array); higher = stronger binding
Details in all cases: glycan notation: IUPAC condensed, linker removed
[1] = biological target: Fuc(a1-2)Gal(b1-3)GalNAc(b1-3)Gal(a1-4)Gal(b1-4)Glc
Method in brief: (§1)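 Columns mapping to the same glycan were averaged after glycan names were converted to IUPAC-condensed notation. The data come from 3228 arrays in the Consortium for Functional Glycomics database, limited to those with an available protein sequence. Binding is reported as a within-array Z-score averaged across arrays of one protein sequence and across linkers.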

[2] = biological target: Fuc(a1-2)Gal(b1-3)GlcNAc(b1-2)Man(a1-3)[Fuc(a1-2)Gal(b1-3)GlcNAc(b1-2)Man(a1-6)]Man(b1-4)GlcNAc(b1-4)[Fuc(a1-6)]GlcNAc
Method in brief: as §1

[3] = biological target: Fuc(a1-2)Gal(b1-4)GlcNAc(b1-2)[Fuc(a1-2)Gal(b1-4)GlcNAc(b1-4)]Man(a1-3)[Fuc(a1-2)Gal(b1-4)GlcNAc(b1-2)Man(a1-6)]Man(b1-4)GlcNAc(b1-4)GlcNAc
Method in brief: as §1

[4] = biological target: Fuc(a1-2)Gal(b1-4)[Fuc(a1-3)]GlcNAc(b1-2)Man(a1-3)[Fuc(a1-2)Gal(b1-4)[Fuc(a1-3)]GlcNAc(b1-2)Man(a1-6)]Man(b1-4)GlcNAc(b1-4)[Fuc(a1-6)]GlcNAc
Method in brief: as §1

[5] = biological target: Fuc(a1-2)Gal(b1-4)[Fuc(a1-3)]GlcNAc(b1-3)Gal(b1-4)[Fuc(a1-3)]GlcNAc(b1-3)Gal(b1-4)[Fuc(a1-3)]GlcNAc
Method in brief: as §1

[6] = biological target: Fuc(a1-2)Gal(b1-4)[Fuc(a1-3)]GlcNAc(b1-3)[Neu5Ac(a2-6)Gal(b1-4)GlcNAc(b1-6)]Gal(b1-4)Glc
Method in brief: as §1

[7] = biological target: Fuc(a1-2)[Gal(a1-3)]Gal(b1-4)GlcNAc(b1-2)Man(a1-3)[Fuc(a1-2)[Gal(a1-3)]Gal(b1-4)GlcNAc(b1-2)Man(a1-6)]Man(b1-4)GlcNAc(b1-4)GlcNAc
Method in brief: as §1

[8] = biological target: Fuc(a1-2)[GalNAc(a1-3)]Gal(b1-3)GalNAc(b1-3)Gal(a1-4)Gal(b1-4)Glc
Method in brief: as §1

[9] = biological target: Fuc(a1-2)[GalNAc(a1-4)]Gal(b1-4)GlcNAc
Method in brief: as §1

[10] = biological target: Fuc(a1-3)[Gal(b1-4)]GlcNAc(b1-6)GalNAc
Method in brief: as §1

Gal(a1-4)GlcNAc = biological target: Gal(a1-4)GlcNAc
Method in brief: as §1

[11] = biological target: Gal(b1-3)GlcNAc(a1-6)Gal(b1-4)GlcNAc
Method in brief: as §1

[12] = biological target: Gal(b1-3)GlcNAc(b1-2)Man(a1-3)[Gal(b1-3)GlcNAc(b1-2)Man(a1-6)]Man(b1-4)GlcNAc(b1-4)GlcNAc
Method in brief: as §1

[13] = biological target: Gal(b1-3)GlcNAc(b1-3)Gal(b1-4)GlcNAc(b1-6)[Gal(b1-3)GlcNAc(b1-3)]Gal(b1-4)Glc
Method in brief: as §1

[14] = biological target: Gal(b1-3)GlcNAc(b1-3)Gal(b1-4)[Fuc(a1-3)]GlcNAc(b1-6)[Gal(b1-3)GlcNAc(b1-3)]Gal(b1-4)Glc
Method in brief: as §1

[15] = biological target: Gal(b1-4)GlcNAc(b1-2)Man(a1-3)[Gal(b1-4)GlcNAc(b1-2)Man(a1-6)][GlcNAc(b1-4)]Man(b1-4)GlcNAc(b1-4)[Fuc(a1-6)]GlcNAc
Method in brief: as §1

[16] = biological target: Gal(b1-4)GlcNAc(b1-2)Man(a1-3)[Man(a1-6)]Man(b1-4)GlcNAc(b1-4)GlcNAc
Method in brief: as §1

[17] = biological target: Gal(b1-4)GlcNAc(b1-2)Man(a1-6)[GlcNAc(b1-2)Man(a1-3)]Man(b1-4)GlcNAc(b1-4)GlcNAc
Method in brief: as §1

[18] = biological target: Gal(b1-4)GlcNAc(b1-2)[Gal(b1-4)GlcNAc(b1-4)]Man(a1-3)[Gal(b1-4)GlcNAc(b1-2)[Gal(b1-4)GlcNAc(b1-6)]Man(a1-6)]Man(b1-4)GlcNAc(b1-4)GlcNAc
Method in brief: as §1

[19] = biological target: Gal(b1-4)GlcNAc(b1-3)Gal(b1-4)GlcNAc(b1-2)[Gal(b1-4)GlcNAc(b1-3)Gal(b1-4)GlcNAc(b1-6)]Man(a1-6)[Gal(b1-4)GlcNAc(b1-3)Gal(b1-4)GlcNAc(b1-2)Man(a1-3)]Man(b1-4)GlcNAc(b1-4)[Fuc(a1-6)]GlcNAc
Method in brief: as §1

[20] = biological target: Gal(b1-4)GlcNAc(b1-3)Gal(b1-4)GlcNAc(b1-3)Gal(b1-4)GlcNAc(b1-2)[Gal(b1-4)GlcNAc(b1-3)Gal(b1-4)GlcNAc(b1-3)Gal(b1-4)GlcNAc(b1-6)]Man(a1-6)[Gal(b1-4)GlcNAc(b1-3)Gal(b1-4)GlcNAc(b1-3)Gal(b1-4)GlcNAc(b1-2)Man(a1-3)]Man(b1-4)GlcNAc(b1-4)[Fuc(a1-6)]GlcNAc
Method in brief: as §1

[21] = biological target: Gal(b1-4)GlcNAc(b1-3)Gal(b1-4)GlcNAc(b1-3)Gal(b1-4)GlcNAc(b1-3)Gal(b1-4)GlcNAc(b1-3)Gal(b1-4)GlcNAc(b1-2)Man(a1-3)[Gal(b1-4)GlcNAc(b1-3)Gal(b1-4)GlcNAc(b1-3)Gal(b1-4)GlcNAc(b1-3)Gal(b1-4)GlcNAc(b1-3)Gal(b1-4)GlcNAc(b1-2)Man(a1-6)]Man(b1-4)GlcNAc(b1-4)[Fuc(a1-6)]GlcNAc
Method in brief: as §1

[22] = biological target: Gal(b1-4)GlcNAc(b1-3)Gal(b1-4)GlcNAc(b1-3)Gal(b1-4)GlcNAc(b1-3)Gal(b1-4)GlcNAc(b1-3)Gal(b1-4)GlcNAc(b1-2)[Gal(b1-4)GlcNAc(b1-3)Gal(b1-4)GlcNAc(b1-3)Gal(b1-4)GlcNAc(b1-3)Gal(b1-4)GlcNAc(b1-3)Gal(b1-4)GlcNAc(b1-6)]Man(a1-6)[Gal(b1-4)GlcNAc(b1-3)Gal(b1-4)GlcNAc(b1-3)Gal(b1-4)GlcNAc(b1-3)Gal(b1-4)GlcNAc(b1-3)Gal(b1-4)GlcNAc(b1-2)Man(a1-3)]Man(b1-4)GlcNAc(b1-4)[Fuc(a1-6)]GlcNAc
Method in brief: as §1

[23] = biological target: Gal(b1-4)GlcNAc(b1-3)Gal(b1-4)GlcNAc(b1-3)GalNAc
Method in brief: as §1

[24] = biological target: Gal(b1-4)GlcNAc(b1-3)Gal(b1-4)GlcNAc(b1-6)[Gal(b1-3)]GalNAc
Method in brief: as §1

[25] = biological target: Gal(b1-4)GlcNAc(b1-3)Gal(b1-4)[Fuc(a1-3)]GlcNAc(b1-3)Gal(b1-4)[Fuc(a1-3)]GlcNAc
Method in brief: as §1

[26] = biological target: Gal(b1-4)GlcNAc(b1-3)GalNAc
Method in brief: as §1

[27] = biological target: Gal(b1-4)GlcNAc(b1-3)[Fuc(a1-3)GlcNAc(b1-6)]Gal(b1-4)Glc
Method in brief: as §1

Gal3S(b1-4)Glc = biological target: Gal3S(b1-4)Glc
Method in brief: as §1

Gal4S6S(b1-4)GlcNAc = biological target: Gal4S6S(b1-4)GlcNAc
Method in brief: as §1

B1: Awp3 (Candida glabrata), B4UN32 (protein)
chain: MISFVTLLAILGLLSISWADQTVRSVAGDQRVTDPVIVGDNSILDYYGGSNYDFSNNFEIGRGTLYIGKESYFSSFQSAPTDVPNSFHLLIKNTNNLQNNGQFIIENIKRHANQCSNSSIQVFPINFQNDGEFEIISGGVEGRCCLPTSVIAPQNFLNNGKFYYKVLTDTGSIYSGSCMQNVDIGASTTTTVNNNLWEFTGSINAQINGAVSGAAQINLDGSNMFVNANTFSGQVVNLINGGSFLQTSDPLSNIVVINGLGTSDTGVTSIAVKGKGKSFTYNPSSGIVKLTTVEGKTYAYQIGCGYNTKKFITNNDSGASYESADNFFVLTYSEPYSPQTCQLENSSIFSSNFISTSTSSSSSSSSASSLPSSMSSSLPSSLSSSLSSSLSSSMSSSMSSLFIIPPPYTTTRSSGSSIIDTEIVSFYSTTDSPGHTITGTTTTTLYGPHTHSSVSTPSSSSESSTTSNSSIESSSLPHTSVSSTPESSITPSSNTISSSPTSDFSSVQSSSIMESSSVVASSSVINSSSIVDSSSSSASSLPSSMSSSLSSSMSSSLPSSMSSSLSSSLSSSLSSSMSSSMSSLFIIPPPYTTTRSSGSSIIDTEIVSFYSTTDSPGHTITGTTTTTLYGPHTHSSVSTPSSSSESSTTSNSSIESSSLPHTSVSSTPESSITPSSNTISSSPTSDFSSVQSSSIMESSSVVASSSVINSSSIVDSSSSSASSLPSSMPSSLPSSMSSSLSSSMSSSLSSSLSSSLSSSMSSSMSSLFIIPPPYTTTRSSGSSIIDTEIVSFYSTTDSPGHTITGTTTTTLYGPHTHSSVSTPSSSSESSTTSNSSIESSSLPHTSVSSTPESSITPSSNTISSSPTSDFSSVQSSSIMESSSVVASSSATQSSSVINSSSIVDSSSSSASSLPSSMPSSLPSSLSSSLSSSLSSSMSSSMSSLFIIPPPYTTTRSSGSSIIDTEIVSFYSTTDSPGHTITGTTTTTLYESSIYSSSSSTIQESELSNTSRTTMTSNSSVSISSTSSRSSFSNTKSSTIVISQSASLPDSKTDIILSTSSNIGYSSRSLLSDLGTSISDSDIHHSVLHSTESYSSNESGTNPFTSIASLSNFIPESSSHTSTALGSENSVISSDILTTMSHPVATNSGDKPTTPKRSEQVSTTMTSSGPTPDTSSFDTDGMSAYSRPEFTTNSLEVNKSSTSQLGNNKQTFSNLQLESTRPHSENEVDNNTRLLQSIQQSSTYGTNNVNPLSPTGSISIPLTEDGQGDNNNWNSPATNDLCTQISFNLTATTITVTDRITITDSIHDISSEVITSYIYQTIVDQKTVTQTVDGKSLANKMSSIPKPSSRSLIQPQPPVAIELQEGAASTSRVSLVSLFISIILVLL
Q: With B1 as the binder, how does the “glycan array binding signal (z-score)” value [1] read?
A: 2.34

Q: And the “glycan array binding signal (z-score)” value [2]?
A: 1.49

Q: And the “glycan array binding signal (z-score)” value [3]?
A: 3.23

Q: And the “glycan array binding signal (z-score)” value [4]?
A: -0.693

Q: What about the “glycan array binding signal (z-score)” value [5] of the same binder?
A: 1.19

Q: What about the “glycan array binding signal (z-score)” value [6] of the same binder?
A: -1.1

Q: And the “glycan array binding signal (z-score)” value [7]?
A: 2.45

Q: What about the “glycan array binding signal (z-score)” value [8] of the same binder?
A: 2.28

Q: What about the “glycan array binding signal (z-score)” value [9] of the same binder?
A: -0.218

Q: And the “glycan array binding signal (z-score)” value [10]?
A: 0.39

Q: What about the “glycan array binding signal (z-score)” value (Gal(a1-4)GlcNAc) of the same binder?
A: 2.25

Q: What about the “glycan array binding signal (z-score)” value [11] of the same binder?
A: 0.259

Q: And the “glycan array binding signal (z-score)” value [12]?
A: 2.55

Q: And the “glycan array binding signal (z-score)” value [13]?
A: 1.3

Q: And the “glycan array binding signal (z-score)” value [14]?
A: 2.48

Q: And the “glycan array binding signal (z-score)” value [15]?
A: 1.4

Q: What about the “glycan array binding signal (z-score)” value [16] of the same binder?
A: -0.338

Q: What about the “glycan array binding signal (z-score)” value [17] of the same binder?
A: 0.07

Q: What about the “glycan array binding signal (z-score)” value [18] of the same binder?
A: -0.258

Q: What about the “glycan array binding signal (z-score)” value [19] of the same binder?
A: -1.19

Q: What about the “glycan array binding signal (z-score)” value [20] of the same binder?
A: 1.96

Q: And the “glycan array binding signal (z-score)” value [21]?
A: 0.113

Q: And the “glycan array binding signal (z-score)” value [22]?
A: -0.313

Q: And the “glycan array binding signal (z-score)” value [23]?
A: 1.03

Q: And the “glycan array binding signal (z-score)” value [24]?
A: -0.292

Q: And the “glycan array binding signal (z-score)” value [25]?
A: 0.452

Q: What about the “glycan array binding signal (z-score)” value [26] of the same binder?
A: -0.074

Q: And the “glycan array binding signal (z-score)” value [27]?
A: -0.665

Q: And the “glycan array binding signal (z-score)” value (Gal3S(b1-4)Glc)?
A: -0.288

Q: What about the “glycan array binding signal (z-score)” value (Gal4S6S(b1-4)GlcNAc) of the same binder?
A: 0.372
